Source: PubChem BioAssay AID1159580 (chemical genetic matrix, 2015)
The campaign covered roughly 5,500 compounds. About 2,000 (36%) were called active. Roughly 18% stayed inconclusive and do not appear here. Cut-off read from the data, not from the text of the source: active = normalized growth mostly below about 0.91 (no sharp cut-off); inconclusive = no clear call, values can overlap the other calls; inactive = mostly above about 0.92. The list shows a part of the results.

Experiment: chemical genetic growth profiling, strain panel (AID 1159580);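 note: tested at 20 µM; growth read once vehicle control cultures reached saturation at 30 °C; 1 = growth at the plate median or of vehicle wells; lower values mean less growth of the strain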
Conditions: S. cerevisiae deletion strains, growth OD
[1] = locus YHR030C, strain SLT2, stronger effect = lower value
[2] = locus YHR079C, strain IRE1, stronger effect = lower value
[3] = locus YJL095W, strain BCK1, stronger effect = lower value
[4] = locus YJR066W, strain TOR1, stronger effect = lower value
[5] = locus YLR113W, strain HOG1, stronger effect = lower value
[6] = locus YNL183C, strain NPR1, stronger effect = lower value
[7] = locus YOR231W, strain MKK1, stronger effect = lower value
[8] = locus YPL256C, strain CLN2, stronger effect = lower value
[9] = locus YAL040C, strain CLN3, stronger effect = lower value
[10] = locus YCL061C, strain MRC1 (second series), stronger effect = lower value
[11] = locus YDR363W, strain ESC2, stronger effect = lower value
[12] = locus YER002W, strain NOP16, stronger effect = lower value
[13] = locus YGR078C, strain PAC10, stronger effect = lower value
[14] = locus YGR229C, strain SMI1, stronger effect = lower value
[15] = locus YMR263W, strain SAP30, stronger effect = lower value
[16] = locus YNL153C, strain GIM3, stronger effect = lower value
[17] = locus YNL175C, strain NOP13, stronger effect = lower value
[18] = locus YNL197C, strain WHI3, stronger effect = lower value
[19] = locus YNL224C, strain SQS1, stronger effect = lower value
[20] = locus YNL322C, strain KRE1, stronger effect = lower value
[21] = locus YOR083W, strain WHI5 (second series), stronger effect = lower value
[22] = locus YPL241C, strain CIN2, stronger effect = lower value
[23] = locus YDR150W, strain NUM1, stronger effect = lower value
[24] = locus YJR075W, strain HOC1, stronger effect = lower value
[25] = locus YNL128W, strain TEP1, stronger effect = lower value
[26] = locus YPL055C, strain LGE1, stronger effect = lower value
[27] = locus YAL013W, strain DEP1, stronger effect = lower value
[28] = locus YBR229C, strain ROT2, stronger effect = lower value
[29] = locus YDL101C, strain DUN1, stronger effect = lower value
[30] = locus YEL061C, strain CIN8, stronger effect = lower value
[31] = locus YJR043C, strain POL32, stronger effect = lower value
[32] = locus YKL190W, strain CNB1, stronger effect = lower value
[33] = locus YLR039C, strain RIC1, stronger effect = lower value
[34] = locus YLR262C, strain YPT6, stronger effect = lower value
[35] = locus YMR307W, strain GAS1, stronger effect = lower value
[36] = locus YCL061C, strain MRC1, stronger effect = lower value
[37] = locus YHR087W, strain rtc3, stronger effect = lower value
[38] = locus YJL187C, strain SWE1, stronger effect = lower value
[39] = locus YLR058C, strain SHM2 (second series), stronger effect = lower value
[40] = locus YLR085C, strain ARP6, stronger effect = lower value
[41] = locus YML094W, strain GIM5, stronger effect = lower value
[42] = locus YMR219W, strain ESC1, stronger effect = lower value
[43] = locus YNL298W, strain CLA4 (second series), stronger effect = lower value
[44] = locus YNR030W, strain Alg12, stronger effect = lower value
[45] = locus YPR135W, strain CTF4, stronger effect = lower value

Measured: normalized growth

COC(=O)C(OC(C)=O)[C@H]1C(C)(C)C(OC(C)=O)[C@@H]2CC3=C4CC(=O)O[C@@H](c5ccoc5)[C@]4(C)CCC3[C@@]1(C)C2=O (stereo partly specified)
inactive: [1] 0.961 | [2] 0.967 | [3] 0.979 | [4] 0.917 | [5] 0.99 | [6] 0.932 | [7] 0.989 | [8] 0.951

CCC(NC(C)C)C(O)c1ccc(O)c(O)c1 (stereo unspecified)
inactive: [9] 1 | [10] 0.992 | [11] 1.02 | [12] 1.01 | [13] 1.02 | [14] 0.976 | [1] 1.01 | [2] 0.97 | [3] 0.982 | [4] 0.954 | [5] 0.99 | [15] 1.02 | [16] 1 | [17] 1.02 | [6] 0.923 | [18] 1.02 | [19] 1.01 | [20] 0.992 | [21] 1.03 | [7] 0.982 | [22] 0.991 | [8] 0.96

CN(N=O)c1cc(O)ccc1O
inactive: [9] 0.98 | [10] 0.99 | [23] 1 | [11] 0.975 | [12] 1 | [13] 0.988 | [24] 0.989 | [25] 0.993 | [16] 1.02 | [17] 0.983 | [18] 1.01 | [19] 0.991 | [21] 0.991 | [26] 0.972 | [22] 0.987

CN(N=O)c1ccc(O)c(O)c1
active: [23] 0.934
inactive: [27] 0.957 | [9] 0.997 | [10] 0.946 | [11] 0.928 | [12] 0.974 | [13] 0.972 | [24] 0.93 | [15] 0.998 | [17] 0.976 | [18] 0.964 | [19] 0.994 | [21] 0.98 | [26] 0.993

CC(C)CC(NC(=O)C(Cc1ccccc1)NC(=O)CNC(=O)CNC(=O)C(N)Cc1ccc(O)cc1)C(=O)O (stereo unspecified)
inactive: locus YBR021W, strain FUR4, stronger effect = lower value 0.858 | [28] 0.95 | locus YCL029C, strain bik1, stronger effect = lower value 0.979 | locus YDL035C, strain GPR1, stronger effect = lower value 0.956 | locus YDL074C, strain BRE1, stronger effect = lower value 1.01 | [29] 1.02 | locus YDL185W, strain tfp1, stronger effect = lower value 0.973 | locus YDL192W, strain arf1, stronger effect = lower value 0.995 | locus YDR101C, strain arx1, stronger effect = lower value 0.976 | [23] 0.989 | locus YDR162C, strain NBP2, stronger effect = lower value 0.951 | locus YDR318W, strain mcm21, stronger effect = lower value 0.991 | locus YDR388W, stronger effect = lower value 0.978 | locus YDR502C, strain sam2, stronger effect = lower value 1.01 | [30] 0.987 | locus YER110C, stronger effect = lower value 0.988 | locus YER155C, strain BEM2, stronger effect = lower value 1.01 | locus YER167W, strain BCK2, stronger effect = lower value 0.989 | locus YGL078C, strain dbp3, stronger effect = lower value 0.999 | locus YGL086W, strain mad1, stronger effect = lower value 1 | locus YGL248W, strain PDE1, stronger effect = lower value 1 | locus YGR135W, strain pre9, stronger effect = lower value 0.96 | [14] 0.963 | locus YGR252W, strain gcn5, stronger effect = lower value 1.07 | [1] 0.984 | locus YHR079C, strain IRE1 (second series), stronger effect = lower value 0.996 | locus YHR094C, strain hxt1, stronger effect = lower value 0.982 | locus YHR129C, strain ARP1, stronger effect = lower value 0.998 | locus YHR200W, strain rpn10, stronger effect = lower value 0.994 | locus YIL066C, strain RNR3, stronger effect = lower value 0.948 | locus YIL073C, strain SPO22, stronger effect = lower value 1.28 | locus YIL125W, strain kgd1, stronger effect = lower value 0.993 | locus YIR030C, strain dcg1, stronger effect = lower value 1 | [3] 1.06 | locus YJL134W, strain LCB3, stronger effect = lower value 0.987 | locus YJL168C, strain set2, stronger effect = lower value 1.01 | locus YJL187C, strain SWE1 (second series), stronger effect = lower value 1.03 | [31] 0.976 | locus YKL009W, strain mrt4, stronger effect = lower value 1.01 | locus YKL068W, stronger effect = lower value 0.989 | locus YKL085W, strain MDH1 (second series), stronger effect = lower value 0.99 | locus YKL085W, strain MDH1, stronger effect = lower value 0.99 | [32] 1 | locus YKR001C, strain vps1, stronger effect = lower value 1.01 | locus YLR058C, strain SHM2, stronger effect = lower value 0.981 | locus YLR102C, strain apc9, stronger effect = lower value 0.994 | locus YLR268W, strain sec22, stronger effect = lower value 1.01 | locus YLR330W, strain CHS5, stronger effect = lower value 0.986 | locus YLR342W, strain FKS1 (second series), stronger effect = lower value 0.889 | locus YLR371W, strain rom2, stronger effect = lower value 0.988 | locus YLR418C, strain cdc73, stronger effect = lower value 1 | locus YML016C, strain PPZ1, stronger effect = lower value 0.975 | locus YML032C, strain rad52, stronger effect = lower value 0.97 | locus YML124C, strain tub3, stronger effect = lower value 0.998 | locus YMR078C, strain ctf18, stronger effect = lower value 0.986 | locus YMR223W, strain ubp8, stronger effect = lower value 0.988 | [35] 1.01 | locus YNL067W, strain RPL9B, stronger effect = lower value 1.05 | [25] 0.969 | locus YNL233W, strain BNI4, stronger effect = lower value 1.04 | locus YNL250W, strain rad50, stronger effect = lower value 0.981 | locus YNL271C, strain bni1, stronger effect = lower value 0.988 | locus YNL298W, strain CLA4, stronger effect = lower value 0.979 | locus YNL307C, strain MCK1, stronger effect = lower value 0.987 | [20] 0.997 | locus YNR052C, strain pop2, stronger effect = lower value 0.981 | locus YOL012C, strain htz1 0.972 | locus YOL147C, strain pex11, stronger effect = lower value 0.993 | locus YOR061W, strain CKA2, stronger effect = lower value 0.961 | locus YOR069W, strain VPS5, stronger effect = lower value 0.99 | locus YOR136W, strain idh2, stronger effect = lower value 1.02 | locus YOR144C, strain elg1, stronger effect = lower value 0.995 | locus YOR184W, strain ser1, stronger effect = lower value 0.996 | locus YOR316C, strain cot1, stronger effect = lower value 0.989 | [26] 0.988 | [22] 0.985 | locus YPR119W, strain clb2, stronger effect = lower value 0.992 | locus YPR141C, strain kar3, stronger effect = lower value 0.991 | locus YPR163C, strain tif3, stronger effect = lower value 0.979 | locus YPR167C, strain met16, stronger effect = lower value 0.997 | strain wtn01, stronger effect = lower value 0.987
active: [33] 1.38 [resistant] | [34] 1.46 [resistant]

CC(C)C[C@H](NC(=O)[C@H](O)[C@H](N)Cc1ccccc1)C(=O)O
inactive: [9] 0.978 | [10] 1 | [11] 1.03 | [12] 1.03 | [14] 1 | [15] 0.994 | [35] 0.986 | [25] 0.981 | [16] 0.986 | [17] 0.999 | [18] 1 | [19] 0.99 | [21] 1.03

CC(C)C[C@H](NC(=O)[C@@H](O)[C@H](N)Cc1ccccc1)C(=O)O
inactive: [9] 1.05 | [10] 1.01 | [23] 1.03 | [11] 0.994 | [12] 1.02 | [13] 0.998 | [16] 1.03 | [17] 0.997 | [18] 0.996 | [19] 1.01 | [21] 0.989 | [26] 1.02

CCO/C=C1\SC(=S)N(CCc2ccccc2)C1=O
active: [28] 0.898 | [36] 0.882 | [30] 0.66 | [13] 0.919 | [14] 0.893 | [1] 0.149 | [37] 0.847 | [38] 0.897 | [24] 0.843 | [32] 0.736 | [33] 0.166 | [39] 0.898 | [40] 0.181 | [34] 0.193 | [42] 0.906 | [43] 0.561 | [20] 0.926 | [45] 0.305
inactive: [27] 0.969 | [29] 0.973 | [23] 0.986 | [31] 0.961 | [41] 0.882 | [15] 0.962 | [16] 0.936 | [44] 0.929 | [26] 0.975 | [22] 0.969

COc1ccc(OC)c(S(=O)(=O)Oc2ccc(C#N)cc2)c1
inactive: [27] 0.997 | [28] 0.994 | [36] 1.02 | [29] 0.984 | locus YDL134C, strain PPH21, stronger effect = lower value 1.01 | [23] 0.98 | [30] 0.956 | [13] 0.994 | [14] 0.968 | [1] 0.937 | [37] 0.968 | [31] 0.981 | [24] 1 | [33] 1.09 | [39] 0.992 | [40] 0.93 | [34] 1.09 | [41] 0.981 | [42] 1.01 | [15] 0.992 | [25] 1 | [16] 0.977 | [43] 0.972 | [20] 1 | [44] 0.973 | [26] 0.961 | [22] 0.987 | [45] 0.924

COc1ccc(OC)c(S(=O)(=O)Nc2ccc(C#N)cc2)c1
inactive: [27] 0.978 | [28] 1.01 | [29] 1 | [23] 0.998 | [30] 1.02 | [13] 1.02 | [14] 1 | [1] 1.01 | [37] 1.01 | [38] 1 | [31] 0.989 | [24] 1.01 | [32] 0.996 | [33] 0.993 | [39] 1 | [40] 1.04 | [34] 0.953 | [41] 1.03 | [42] 1 | [15] 0.997 | [35] 1.05 | [16] 0.998 | [43] 1 | [20] 0.993 | [44] 1.02 | [26] 1.02 | [22] 1.02 | [45] 0.951
